This excerpt belongs to a sample that is enriched for hits.
Pf Dd2 inh: inhibitors of Plasmodium falciparum Dd2 growth; P. falciparum Dd2 growth, SYBR Green, 72 h; Potency, µM (highest dose often 28.9 µM), for inactives: at the top dose activity, negative = inhibition, hits mostly inhibitors; AID 1347417; 120,000 compounds, 4.3% hits; active = well fitted inhibition curve with a large enough effect;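 also: plate controls were DMSO vehicle for no effect and reference drug for full effect; nearly all actives have a fitted effect of over 65% in size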
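Infected erythrocytes (Dd2, 0.3% parasitemia, 2.5% hematocrit final) are added to compound in RPMI-1640/Albumax II medium, grown 72 h at 37C in low oxygen, then lysed with saponin/Triton-X containing SYBR Green and read by fluorescence.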
Numbers without * were called inactive; i = inactive; [ ] = remark or other dose. Potency is read from the fitted curve at half-maximal effect.

SMILES	Pf Dd2 inh
CC1=Nc2cc(C(=O)NC3CCC(C)CC3)ccc2Sc2c(C)ccc(C)c21 (stereo not drawn)	11µM*
Cc1ccc(C(=O)N2CCC(N3C(=O)C(O)C34CCCCC4)CC2)s1 (stereo not drawn)	-29%
O=C(Cc1c[nH]c(=O)[nH]c1=O)N1C[C@@H](CN2CCOCC2)[C@@H](CO)C1	-3%
Cc1ccc(C)c(-c2nc(Cn3c(=O)cc(-c4ccccc4)c4c(C)nn(C)c43)c(C)o2)c1	43%
CN1C[C@H](O)C[C@H]1c1nc(-c2ccc3c(c2)OCO3)no1	-5%[44.1 µM]
Cc1ccc(S(=O)(=O)N2CCCC(Cn3c(C)nc4cccnc43)C2)cc1Cl (stereo not drawn)	7.1µM*
COCC1CN(C(C)=O)CC12CCN(C(=O)c1cccc(C)c1)CC2 (stereo not drawn)	68%
COc1ccc(NC(=O)C2=NO[C@@H]3CN(Cc4ccc(F)cc4)C[C@H]23)cc1	i
CC(=O)Nc1ccc(C(=O)N2CCC3(CC2)N=C(c2ccccc2)NO3)cc1	3%
O=C(N[C@@H]1CN(C(=O)Nc2cccc(C(F)(F)F)c2)CCC[C@H]1O)c1ccc(OCc2ccccc2)cc1	7.1µM*
O=S(=O)(c1cccc(F)c1)N1CCC(OC2CCN(Cc3ccccc3)CC2)CC1	2.8µM*
O=C(Cn1cccc1-c1nc(-c2ccc(F)cc2)no1)N1CCN(c2ccccc2F)CC1	i
Cc1cc(C(=O)N2CC(F)(F)C[C@H]2c2nc(C)no2)on1	16%
Cc1ccc(C(=O)N2CCC(N3CCCCCC3=O)CC2)cc1	-9%[44.1 µM]
COC[C@@H]1CN(C(=O)c2ccc3c(c2)OCO3)C[C@H]1c1ccccn1	-26%
CCC1(C(=O)Nc2ccc(C)cc2)CCCCC(=O)N1 (stereo not drawn)	-24%
O=C(O)C1CN(C(=O)c2ccco2)CCN(C2CCOCC2)C1 (stereo not drawn)	-10%
COc1ccc(C)cc1NC(=O)c1ccc2c(c1)N(Cc1cccc(Cl)c1)C(=O)c1ccccc1S2=O (stereo not drawn)	7.9µM*
CCCN[C@H]1C[C@@H](Cc2cc(COc3ccccc3)on2)C1(C)C	i
Cc1ccc(CC(=O)N[C@@H]2CN(c3ccncn3)C[C@H]2CN(C)C)cc1	7%
CCc1nc2c(c(-c3ccc(OC)cc3)n1)CCN(Cc1cccc(NC(C)=O)c1)CC2	13µM*
COc1ccc(C(=O)NC(C(=O)NC(C)C(C)C)C2CCN(C(=O)c3ccc(C)cc3)CC2)cc1 (stereo not drawn)	2.5µM*
CN(C)C[C@@H]1CN(c2ncccn2)C[C@H]1NC(=O)c1ccccc1Cl	-16%
CN(CCO)CC1(O)CCCN(Cc2cccc(F)c2F)C1=O (stereo not drawn)	i
Cc1cn2cc(C(=O)N(C)CCC(O)c3ccccc3)ccc2n1 (stereo not drawn)	2%
SMILES	Pf Dd2 inh
COCCc1noc(-c2ccccc2OC2CN(C(=O)c3ccncc3)C2)n1	10µM*
Cc1cccc(C(=O)N2CCCN(C(=O)C3CC3)C(c3ccccc3)CC(=O)NCC2)c1 (stereo not drawn)	i
CCOC(=O)c1c(C)[nH]c(CCC(=O)NCCCN2CCN(c3ccccc3F)CC2)c1C	11µM*
Cc1ccc(NC(=O)CSc2nc3ccc(NC(=O)c4ccco4)cc3s2)c(C)c1	-8%
CC1(C)[C@H]2CC[C@@H](CNC(=O)c3cccnc3)[C@@H]1C2	-6%[44.1 µM]
Cn1cnc(S(=O)(=O)N2CCC(Cc3nncn3CC3CC3)CC2)c1	1%
Cc1ccc(N(CC(=O)Nc2ccc(OC(F)(F)F)cc2)S(=O)(=O)c2c(C)noc2C)cc1	-16%
OCc1ccc(-c2cc(-c3ccncc3)c3cncn3c2)cc1	-6%[44.1 µM]
Cc1ccc(-n2cc(CN(C)C(C)C(=O)N(C)C)c(-c3cccc(C)c3)n2)cc1 (stereo not drawn)	4µM*
CCN1C[C@@H]2C(C(=O)Nc3cccc(Cl)c3)=NO[C@@H]2C1	-7%[44.1 µM]
CCc1ccc(Nc2nc(-c3cc4cccc(OC)c4oc3=O)c(CC)s2)cc1	11µM*
O=C(Cn1ncc2c3ccccc3n(Cc3ccccc3F)c2c1=O)N1CCCCCC1	10µM*
O=C1N(C2CCN(Cc3ccncc3F)CC2)C(c2ccncc2)C12CCCCC2 (stereo not drawn)	-24%
CCn1ncc(N2CCCC(CC(=O)NCc3cccc(Cl)c3)C2)cc1=O (stereo not drawn)	-24%
CC(C)NC(=O)C[C@@H]1c2nc(NC(=O)c3ccc(F)cc3)sc2C[C@@H]2[C@](C)(CO)[C@H](O)CC[C@]21C	i
Nc1c(C(=O)Nc2ccc(Cl)c(C(F)(F)F)c2)sc2nc3c(cc12)N1CCC3CC1	2.8µM*
COc1ccc(-c2nn(-c3ccccc3C)cc2CN2C[C@@H](C)O[C@@H](C)C2)cc1F	10µM*
COc1ccc(-n2ncc(C(=O)N3CCN(c4ncccn4)CC3)c2C2CCN(C(=O)OC(C)(C)C)CC2)cc1	20%
NC(=O)c1cccc(CN2CCC3(Cc4ccccc4N(C(=O)C4CCCC4)C3)C2)c1 (stereo not drawn)	-23%
COc1ccc(N2CCN(CCCNC(=O)c3cc(Nc4ccc(OC)cc4OC)nc4ccccc34)CC2)cc1	-12%
CCOC(=O)c1ccc(NC(=O)c2cnc3c(-c4ccc(F)cc4)c(C)nn3c2C)cc1	50%
Cc1cc(C)n(CCC(=O)N[C@@H]2CN(Cc3ccncc3)C[C@H]2CN(C)C)n1	7%
Cc1nnsc1C(=O)N[C@H]1CCN2C(=O)N(c3ccc(C(C)C)cc3)C(=O)[C@@H]2C1	i
COc1cc2c(cc1OC)C(COc1ccc3c(C)cc(=O)oc3c1)N(C(=O)c1ccc(Cl)cc1)CC2 (stereo not drawn)	8.9µM*
COc1cccc(-c2cccc(CN3CCCC(C)(NC(C)=O)C3)c2)c1 (stereo not drawn)	i
SMILES	Pf Dd2 inh
CCOc1ccc(CN2CCC(N(C(=O)CC)C3CCOCC3)CC2)cc1	i
COCC(=O)N1CCc2cc(OC)c(OC)cc2C1COc1ccc2c(C)cc(=O)oc2c1 (stereo not drawn)	11%
CC1=C[C@@H](CNC(=O)C(=O)O)[C@H](C(C)C)C[C@H]1CC(=O)O	1%[44.1 µM]
CCOc1cccc(-c2noc(-c3ncn4c3COC(c3ccc(F)cc3)C4)n2)c1 (stereo not drawn)	-23%
CCc1ccc(NC(=O)Cn2c(C)cc3nc4n(c(=O)c32)CCCCC4)cc1	-27%
CN(Cc1cccnc1)c1nc2c(c(=O)[nH]1)CCN(Cc1ccc(Cl)c(F)c1)CC2	20%[5.79 µM]
O=C(CC1CCN(C(=O)c2ccccc2F)C1)NC1CC1 (stereo not drawn)	2%
CCCCC(=O)N1c2ccccc2C(C)(c2ccccc2)CC1(C)C (stereo not drawn)	-20%
COc1cccc(CN2Cc3nc(-c4cn[nH]c4)ccc3OCC2=O)c1	-9%[44.1 µM]
Cc1nc2cccnc2n1CC1CCCN(S(=O)(=O)c2ccc(F)c(F)c2)C1 (stereo not drawn)	-17%
COC(=O)c1ccccc1NC(=O)C1CCCN(c2ncnc3onc(C)c23)C1 (stereo not drawn)	-2%
Clc1ccc(Nc2nc(-c3ccccc3)c3cc(Cl)ccc3n2)cc1	i
CCc1ccc(CN2CCCC(c3nnc(Cn4ccnc4)n3C)C2)nc1 (stereo not drawn)	-10%
Cc1ccc(CCNC(=O)c2ccc3c(c2)N(Cc2ccc(F)cc2)CCS3)cc1	10%
CCOC(=O)C1CCN(C(=O)C2COC3(CCC(C)CC3)N2C(=O)c2cccc(C)c2)CC1 (stereo not drawn)	-23%
Nc1nc2c(s1)C(c1ccc(F)cc1F)CC(=O)N2 (stereo not drawn)	-15%
Cn1nc(C(=O)Nc2ccc(F)c(Cl)c2)c2c1-c1ccccc1S(=O)(=O)C2	8.9µM*

Bioassay records (PubChem BioAssay)
